Holding throughout (assay): NCI-60 one-dose screen, 48 h (100 = growth as untreated, 0 = no growth, -100 = all killed)
Common to all, as to conditions: 10 µM unless noted

Assay [1] relates to EKVX NSCLC.
The test system of assay [2] is SN12C renal.
In assay [3] the test system is UO-31 renal.
Assay [4] concerns TK-10 renal.
Assay [5] has as its system ACHN renal.
Assay [6] has as its system CAKI-1 renal.
Assay [7] deals with A498 renal.
The subject of assay [8] is CCRF-CEM leukemia.
For assay [9], the system named is MOLT-4 leukemia.
Assay [10] has as its system SR leukemia.

Each structure is given as a SMILES string. The panel holds about 83,000 compounds, 20% with a hit somewhere; the sample as a whole holds those more often.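 The endpoint reported here, percent growth, reads 100 for growth as untreated, 0 for no net growth and -100 for all cells dead.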 A number with no mark means an inactive call. Calls of active or inactive are those of the source. Rule for the calls: active = growth percent below 10; inactive = the rest.

On to `CN(C)/C=C1\SC(=Nc2ccc(Cl)cc2)NC1=O`, for which the growth in assay [1] was 95.6%; in assay [2], 92.1%; in [3], 90.4%; in assay [4], 111%; in assay [5], 103%; in [6] it was 96.1%. Also, the growth is 94.6% in assay [7], 106% in assay [8], 101% in assay [9] and 123% in assay [10].
For `COc1ccc(-c2nocc2-c2cccs2)cc1`, the growth was 91.6% in [1]; 103% in assay [2]; 88.2% in assay [3]; 104% in assay [4]; 103% in assay [5]; 89.8% in assay [6]. Besides, the growth was 107% in [7], 105% in assay [8], 108% in assay [9] and 128% in assay [10].
For the molecule `COc1cc2nc(-c3cnc(N(C)C)nc3)nc(NC3CCN(Cc4ccccc4)CC3)c2cc1OC`, the growth is -71.2% (active) in assay [1]; -87.2% (active) in assay [2]; -81.2% (active) in assay [3]; -98.6% (active) in [4]; -100% (active) in [5]; -90.9% (active) in [6]. The growth in assay [7] is 43.2%; in assay [8], -31.3% (active); in assay [9] it was -16.5% (active); in assay [10] it was 4.28% (active).
As to `O=C1C(Cl)=C(NCc2ccco2)C(=O)c2ccccc21`, the growth is 110% in assay [1]; 90.1% in assay [2]; 97.3% in assay [3]; 110% in assay [4]; 93.8% in assay [5]; 93.9% in assay [6]. Further, the growth is 89.8% in [7], 24.4% in assay [8], 91.1% in assay [9] and 63.9% in [10].
On to `NCCOc1ncccc1/C=C1\c2ccccc2-c2ccc(F)cc21`, for which the growth in assay [1] was 51.9%; in assay [2], 2.42% (active); in assay [3] it was -17.5% (active); in assay [4] it was 22.4%; in assay [5] it was -20.8% (active); in assay [6], 12.8%. Also, the growth in assay [7] is 18.9%; in assay [8] it was 6.8% (active); in assay [9], 2.25% (active); in assay [10], 9% (active).
Regarding `COc1ccc(-c2cn[nH]c2-c2ccc(OC)c(O)c2)cc1`, the growth in assay [1] was 84.9%; in [2] it was 91.3%; in assay [3], 85.1%; in [4] it was 88.6%; in assay [5], 92.2%; in assay [6], 75%. The growth was 59% in assay [7], 71.9% in assay [8], 67.4% in assay [9] and 33.7% in assay [10].
Turning to `COc1ccc(-c2cn[nH]c2-c2cc(OC)c(OC)c(OC)c2)cc1OCc1ccccc1`, the growth in [1] is 33.5%; in assay [2], 62.3%; in [3], 25.6%; in assay [4], 50.9%; in assay [5] it was 34.1%; in assay [6], 28.9%. Moreover, the growth in assay [7] is -18.9% (active); in assay [8] it was 47%; in [9], 64.5%; in assay [10] it was 27.5%.
`C=C1C(=O)O[C@H]2[C@H]1CC/C(COC(=O)/C=C\C(=O)O)=C\CC[C@@]1(C)O[C@@H]21`: the growth was 102% in assay [1]; 99.1% in assay [2]; 85.2% in assay [3]; 106% in assay [4]; 98% in [5]; 100% in assay [6]. The growth in assay [7] was 93.5%; in assay [8], 107%; in assay [9], 110%; in [10], 114%.
Take `NS(=O)(=O)c1ccc(CCN=C=S)cc1`: the growth in assay [1] was 99.9%; in [2] it was 28.6%; in [3] it was -41.9% (active); in [4], -4.75% (active); in [5], -70.7% (active); in assay [6], 21.8%. Further, the growth is 79.8% in [7], 10.4% in [8], 16.3% in [9] and 9.82% (active) in assay [10].
As to `COC(=O)C1=Nc2ccc(F)cc2/C1=C/c1sc(=S)[nH]c1O`, the growth in [1] was 36.8%; in [2], 27.3%; in assay [3], 14.7%; in [4] it was 56%; in assay [5], 25.1%; in [6], 20%. Also, the growth in assay [7] was 25.7%; in [8] it was 11.9%; in assay [9] it was 13.7%; in assay [10], 22.3%.
Take `CCCCC1COc2cccc3c2N1C=C/C3=C\C(=O)N(C)c1ccccc1` (stereo not given): the growth in assay [1] is 45.8%; in assay [2], 64.9%; in assay [3] it was 59.3%; in assay [4], 108%; in [5] it was 68.9%; in assay [6], 72%. For the same molecule, the growth was 86.1% in assay [7], 47.6% in assay [8], 55.7% in [9] and 66.6% in assay [10].
Consider `COC(=O)/C(CCC=C(C)C)=C1\[C@@H](OC(C)=O)C[C@@]2(C)[C@H]1C[C@@H](O)[C@H]1[C@@]3(C)CC[C@H](NC(=O)c4cnccn4)[C@@H](C)[C@@H]3CC[C@@]12C`, for which the growth in assay [1] is 94.1%; in assay [2], 95.7%; in assay [3], 85.6%; in assay [4], 117%; in assay [5] it was 101%; in assay [6], 92%. The growth in [7] is 108%; in assay [8], 103%; in assay [9], 83.9%; in assay [10], 93.5%.
On to `COc1ccc(C2C3=C(COC3=O)N(CCO)c3cc4c(cc32)CCC4)cc1OC` (stereo not given), for which the growth in assay [1] is 23.3%; in [2], 38.8%; in assay [3] it was 42%; in [4] it was 14.1%; in [5] it was 47.6%; in [6], 8.75% (active). In addition, the growth is 29% in assay [7], 18.6% in [8], 24% in assay [9] and 25% in assay [10].

These data come from PubChem BioAssay (NCI).
